# Measured values published in PubChem BioAssay AID1159580 (chemical genetic matrix, 2015).
# Screen size: about 5,500 compounds; about 2,000 (36%) were called active. Not shown: some 18% with an inconclusive outcome. Some of the results follow. Values without a mark were called inactive. Rule as the data show it: active = normalized growth mostly below about 0.91 (no sharp cut-off); inconclusive = no clear call, values can overlap the other calls; inactive = mostly above about 0.92.
# Test: chemical genetic growth profiling, strain panel (AID 1159580);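 also: tested at 20 µM; growth read once vehicle control cultures reached saturation at 30 °C; 1 = growth at the plate median or of vehicle wells; lower values mean less growth of the strain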
# Conditions: S. cerevisiae deletion strains, growth OD
structure (smiles),measurement,setting,value
O=S1OCC2C(CO1)C1(Cl)C(Cl)=C(Cl)C2(Cl)C1(Cl)Cl (centres undefined),normalized growth,"locus YAL013W, strain DEP1, hits give low values",0.973
same,normalized growth,"locus YAL021C, strain ccr4, hits give low values",0.982
same,normalized growth,"locus YAL026C, strain drs2, hits give low values",0.98
same,normalized growth,"locus YAL030W, strain snc1, hits give low values",0.993
same,normalized growth,"locus YBL061C, strain skt5, hits give low values",1
same,normalized growth,"locus YBR009C, strain hhf1, hits give low values",0.989
same,normalized growth,"locus YBR021W, strain FUR4, hits give low values",0.993
same,normalized growth,"locus YBR023C, strain chs3, hits give low values",0.987
same,normalized growth,"locus YBR171W, strain sec66, hits give low values",0.974
same,normalized growth,"locus YBR229C, strain ROT2, hits give low values",0.998
same,normalized growth,"locus YBR231C, strain swc5, hits give low values",0.992
same,normalized growth,"locus YBR279W, strain paf1, hits give low values",1
same,normalized growth,"locus YCL011C, strain gbp2, hits give low values",0.98
same,normalized growth,"locus YCL016C, strain dcc1, hits give low values",0.999
same,normalized growth,"locus YCL029C, strain bik1, hits give low values",0.972
same,normalized growth,"locus YCL061C, strain MRC1, hits give low values",0.983
same,normalized growth,"locus YCL069W, strain vba3, hits give low values",0.99
same,normalized growth,"locus YCR088W, strain abp1, hits give low values",0.98
same,normalized growth,"locus YDL005C, strain med2, hits give low values",1
same,normalized growth,"locus YDL035C, strain GPR1, hits give low values",0.983
same,normalized growth,"locus YDL040C, strain nat1, hits give low values",0.994
same,normalized growth,"locus YDL074C, strain BRE1, hits give low values",0.999
same,normalized growth,"locus YDL101C, strain DUN1, hits give low values",0.972
same,normalized growth,"locus YDL134C, strain PPH21, hits give low values",0.997
same,normalized growth,"locus YDL185W, strain tfp1, hits give low values",0.948
same,normalized growth,"locus YDL192W, strain arf1, hits give low values",0.98
same,normalized growth,"locus YDR001C, strain nth1, hits give low values",0.974
same,normalized growth,"locus YDR069C, strain doa4, hits give low values",0.973
same,normalized growth,"locus YDR101C, strain arx1, hits give low values",0.992
same,normalized growth,"locus YDR137W, strain rgp1, hits give low values",1.17 [resistant] (active)
same,normalized growth,"locus YDR150W, strain NUM1, hits give low values",0.991
same,normalized growth,"locus YDR159W, strain sac3, hits give low values",0.893
same,normalized growth,"locus YDR162C, strain NBP2, hits give low values",0.946
same,normalized growth,"locus YDR195W, strain ref2",1.04
same,normalized growth,"locus YDR297W, strain sur2, hits give low values",0.983
same,normalized growth,"locus YDR318W, strain mcm21, hits give low values",0.973
same,normalized growth,"locus YDR334W, strain swr1, hits give low values",0.99
same,normalized growth,"locus YDR335W, strain msn5, hits give low values",0.995
same,normalized growth,"locus YDR388W, hits give low values",0.981
same,normalized growth,"locus YDR392W, strain spt3, hits give low values",0.823
same,normalized growth,"locus YDR502C, strain sam2, hits give low values",0.96
same,normalized growth,"locus YEL003W, strain gim4, hits give low values",0.931
same,normalized growth,"locus YEL037C, strain rad23, hits give low values",1
same,normalized growth,"locus YEL061C, strain CIN8 (second series), hits give low values",0.983
same,normalized growth,"locus YEL061C, strain CIN8, hits give low values",0.992
same,normalized growth,"locus YER015W, strain faa2, hits give low values",0.993
same,normalized growth,"locus YER016W, strain bim1, hits give low values",0.991
same,normalized growth,"locus YER110C, hits give low values",0.986
same,normalized growth,"locus YER111C, strain swi4, hits give low values",0.997
same,normalized growth,"locus YER155C, strain BEM2 (second series), hits give low values",0.988
same,normalized growth,"locus YER155C, strain BEM2, hits give low values",0.973
same,normalized growth,"locus YER167W, strain BCK2, hits give low values",0.966
same,normalized growth,"locus YFR010W, strain ubp6, hits give low values",0.984
same,normalized growth,"locus YGL078C, strain dbp3, hits give low values",0.968
same,normalized growth,"locus YGL086W, strain mad1, hits give low values",0.975
same,normalized growth,"locus YGL167C, strain pmr1, hits give low values",0.989
same,normalized growth,"locus YGL173C, strain kem1, hits give low values",0.992
same,normalized growth,"locus YGL227W, strain vid30, hits give low values",0.987
same,normalized growth,"locus YGL240W, strain doc1, hits give low values",0.988
same,normalized growth,"locus YGL248W, strain PDE1, hits give low values",1.01
same,normalized growth,"locus YGL253W, strain hxk2, hits give low values",0.987
same,normalized growth,"locus YGR078C, strain PAC10, hits give low values",0.97
same,normalized growth,"locus YGR135W, strain pre9, hits give low values",0.978
same,normalized growth,"locus YGR229C, strain SMI1, hits give low values",0.992
same,normalized growth,"locus YGR252W, strain gcn5, hits give low values",0.984
same,normalized growth,"locus YHR013C, strain ard1, hits give low values",0.862
same,normalized growth,"locus YHR027C, strain rpn1, hits give low values",0.996
same,normalized growth,"locus YHR030C, strain SLT2, hits give low values",0.979
same,normalized growth,"locus YHR079C, strain IRE1 (second series), hits give low values",0.977
same,normalized growth,"locus YHR094C, strain hxt1, hits give low values",0.971
same,normalized growth,"locus YHR129C, strain ARP1, hits give low values",1.01
same,normalized growth,"locus YHR142W, strain chs7, hits give low values",0.971
same,normalized growth,"locus YHR200W, strain rpn10, hits give low values",0.972
same,normalized growth,"locus YIL066C, strain RNR3, hits give low values",0.966
same,normalized growth,"locus YIL073C, strain SPO22, hits give low values",0.887
same,normalized growth,"locus YIL125W, strain kgd1, hits give low values",0.982
same,normalized growth,"locus YIR030C, strain dcg1, hits give low values",0.98
same,normalized growth,"locus YJL092W, strain hpr5, hits give low values",0.987
same,normalized growth,"locus YJL095W, strain BCK1 (second series), hits give low values",1.01
same,normalized growth,"locus YJL095W, strain BCK1, hits give low values",0.999
same,normalized growth,"locus YJL115W, strain asf1, hits give low values",0.977
same,normalized growth,"locus YJL129C, strain trk1, hits give low values",0.888
same,normalized growth,"locus YJL134W, strain LCB3, hits give low values",0.966
same,normalized growth,"locus YJL154C, strain vps35, hits give low values",0.983
same,normalized growth,"locus YJL164C, strain tpk1, hits give low values",0.942
same,normalized growth,"locus YJL166W, strain qcr8, hits give low values",0.875 (active)
same,normalized growth,"locus YJL168C, strain set2, hits give low values",0.974
same,normalized growth,"locus YJL187C, strain SWE1 (second series), hits give low values",0.979
same,normalized growth,"locus YJL187C, strain SWE1, hits give low values",0.995
